Measured values as given in PubChem BioAssay.
Activity calls are given as the source filed them.

How the values were obtained:
Albumin (Bos taurus) = Albumin (Bos taurus) (UniProt P02769); assay: compounds binding labelled BSA control protein – biochemical, small-molecule microarray, Alexa647 label, 635/667 nm fluorescence, artefact control for SMM control protein annotation, profiling panel (AID 1118); conditions: BSA-A647 binding, fluorescence 635 nm, higher = more signal;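 further: score merges 667 nm emission intensity and signal-to-noise per printed compound spot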
Chain of Albumin (Bos taurus) (P02769 whole entry, looked up): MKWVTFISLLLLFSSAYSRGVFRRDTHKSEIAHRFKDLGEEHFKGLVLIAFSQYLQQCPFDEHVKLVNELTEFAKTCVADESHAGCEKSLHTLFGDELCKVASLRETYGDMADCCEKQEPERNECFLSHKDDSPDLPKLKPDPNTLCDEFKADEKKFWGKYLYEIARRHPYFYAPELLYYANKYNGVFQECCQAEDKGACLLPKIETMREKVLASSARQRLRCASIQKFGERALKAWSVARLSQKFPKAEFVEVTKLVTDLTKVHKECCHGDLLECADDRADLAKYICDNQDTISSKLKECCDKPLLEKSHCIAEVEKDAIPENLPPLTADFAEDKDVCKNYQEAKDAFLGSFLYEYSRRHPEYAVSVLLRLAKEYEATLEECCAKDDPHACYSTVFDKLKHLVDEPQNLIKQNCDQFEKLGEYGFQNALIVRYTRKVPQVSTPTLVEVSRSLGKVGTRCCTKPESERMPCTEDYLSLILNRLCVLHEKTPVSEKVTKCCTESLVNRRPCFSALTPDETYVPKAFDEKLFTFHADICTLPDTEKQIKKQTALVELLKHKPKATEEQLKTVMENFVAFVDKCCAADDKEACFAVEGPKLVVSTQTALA

[1] = probe aXIP binding to arrayed compounds – biochemical, NeuroSMM set, 635/667 nm fluorescence, primary screen (AID 1119); conditions: small-molecule microarray, higher = more signal, called active from +8 up or from −8 down;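 further: probe is the protein aXip251-270 applied at 1 µg/mL to compound-printed slides; binding of probe to printed compounds measured as 667 nm fluorescence plus signal to noise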
[2] = probe aNOTCH3 binding on compound microarray – biochemical, small-molecule microarray, 635/667 nm fluorescence, primary screen (AID 1120); conditions: higher = more signal;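 further: probe is a biotin-tagged antibody raised against NOTCH3 rather than NOTCH3 protein; score merges spot fluorescence near 667 nm with spot signal to noise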
[3] = probe aNOTCH2 binding on compound microarray – biochemical, small-molecule microarray, 635/667 nm fluorescence, primary screen (AID 1121); conditions: higher = more signal;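 further: score merges feature fluorescence read at 667 nm with its signal to noise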
[4] = biological target: Carbonic anhydrase 2 (Homo sapiens) (UniProt P00918); assay: compounds binding carbonic anhydrase 2 – biochemical, small-molecule microarray, Alexa647-labelled CAII, profiling panel (AID 1122); conditions: CAII-A647 binding fluorescence, higher = more signal
[5] = COS7 lysate on small-molecule microarray, probe aHis, 635 nm (AID 1123); conditions: COS7 cell lysate, fluorescence, higher = more signal;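 further: z-score combines 667nm fluorescence intensity with signal-to-noise per printed compound spot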
[6] = probe aLAP1 signal on lysate-treated microarray – cell lysate, small-molecule microarray, COS7 lysate, primary screen (AID 1124); conditions: probe aLAP1, fluorescence, higher = more signal;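 further: lysate comes from COS7 cells expressing LAP1 and is applied at 0.3 µg/mL; score merges spot fluorescence near 667 nm with signal-to-noise over triplicate slides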
Sam68 (KHDRBS1) = assay: compounds binding KHDRBS1 protein – biochemical, small-molecule microarray, 635 nm fluorescence, primary screen (AID 1125); conditions: higher = more signal;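 further: score merges 667 nm channel intensity with signal to noise over triplicate slides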
[7] = test system: Chordin-like protein 2 (CHRDL2); assay: compounds binding chordin-like 2 – biochemical, small-molecule microarray, 635 nm fluorescence, primary screen (AID 1126); conditions: fluorescence 635 nm, higher = more signal;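 further: printed compound slides probed with Chrdl2 protein at 4 µg/mL for 1 h at 4 C; score merges 667 nm emission intensity with signal to noise over three replicate slides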
[8] = biological target: Concanavalin-A (Canavalia ensiformis) (UniProt P02866); assay: compounds binding concanavalin A lectin – biochemical, small-molecule microarray, Alexa647 label, 635 nm, artefact control for SMM control protein annotation, primary screen (AID 1127); conditions: ConA-A647 binding fluorescence, higher = more signal;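 further: z combines 667 nm emission intensity with signal-to-noise across three replicate slides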
Chain of Concanavalin-A (Canavalia ensiformis) (P02866 whole entry, looked up): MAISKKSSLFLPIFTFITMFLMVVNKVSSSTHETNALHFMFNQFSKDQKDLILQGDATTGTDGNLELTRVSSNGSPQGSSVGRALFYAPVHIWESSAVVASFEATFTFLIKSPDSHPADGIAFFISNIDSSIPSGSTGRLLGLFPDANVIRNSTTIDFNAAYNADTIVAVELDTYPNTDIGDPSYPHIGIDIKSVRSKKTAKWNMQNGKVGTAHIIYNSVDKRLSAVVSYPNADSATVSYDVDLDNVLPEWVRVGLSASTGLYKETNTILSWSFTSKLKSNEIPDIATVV

Structure (SMILES)	composite z-score (Albumin (Bos taurus))	composite Z-score [1]	composite z-score [2]	composite z-score [3]	composite z-score [4]	composite z-score [5]	composite z-score [6]	composite z-score (Sam68 (KHDRBS1))	composite z-score [7]	composite z-score [8]
CN1C(=O)C2C=CC(C(O)c3cc(C(F)(F)F)cc(C(F)(F)F)c3)N(NC(=O)OC(C)(C)C)C2C1=O (stereo not given)	1.04	0.622 (inactive)	0.465	0.0753	0.604	2.87	0.403	1.3	-1.08	1.17
COc1cc(CO)cc(I)c1O[C@H]1C=C(C(=O)NCCO)C[C@@H](NCC2CCCCC2)[C@@H]1O	0.0439	-0.442 (inactive)	0.107	-0.104	0.681	1.14	-0.102	0.408	0.168	0.324
C=C(C(=O)CC[C@@H](OC(=O)c1ccccc1-c1ccccc1C(=O)O)c1ccccc1OCCO)C(C)C	0.287	-0.28 (inactive)	-0.0111	-0.108	0.734	0.418	0.175	1.21	0.935	0.866
COc1cc(NN2C(C(O)c3cc(OC)c(OC)c(OC)c3)C=CC3C(=O)N(c4ccccc4)C(=O)C32)cc(OC)c1OC (stereo not given)	1.06	0.573 (inactive)	0.612	0.044	0.722	2.19	0.289	1.32	0.476	1.2
NCCCCCNC(=O)[C@@H]1C[C@@H]2C(=O)N3CCC[C@H]3C(=O)N2[C@@H]1c1ccc(O)cc1	0.539	-0.213 (inactive)	0.0496	0.0214	0.442	1.19	0.666	0.776	0.466	0.893
[N-]=[N+]=NCc1ccccc1[C@H]1OC(c2ccc(OCCCO)cc2)=N[C@@]1(Cc1ccccc1)C(=O)NCCN1CCOCC1	0.985	0.0851 (inactive)	0.576	-0.0531	0.696	2.61	0.961	1.3	0.104	1.12
COCC1C2CC[C@H]3C(OCc4ccc(OC)cc4)OC[C@]4(C)[C@H]3C2=C(CN4C(=O)OC(C)(C)C)[C@H](C)C1COC (stereo not given in full)	1	0.709 (inactive)	0.249	-0.182	0.796	2.82	0.534	1.3	-0.355	1.15
C#C[C@@H](CC)O[Si](C#CCCCC#N)(C(C)C)C(C)C	0.202	-0.608 (inactive)	-0.0391	-0.174	0.797	1.59	-0.252	0.441	0.106	-0.193
CCCNC(=O)[C@@]1(Sc2ccc(C)cc2)CC(=O)N(C2CCCCC2)[C@@H]1c1ccc(CO)cc1I	0.207	0.73 (inactive)	-0.147	-0.132	0.439	1.47	0.207	0.65	-0.501	0.298
COCCOC(=O)N1C(=O)[C@@]2(c3cc(C#CCC(C(=O)OC)C(=O)OC)ccc31)[C@H](c1ccc(OCCO)cc1)N1[C@H](c3ccccc3)[C@H](c3ccccc3)OC(=O)[C@H]1[C@@H]2C(=O)Nc1nc2ccccc2s1	-0.86	0.575 (inactive)	-0.0077	0.15	0.405	0.221	-0.157	1.31	0.219	1.11
O=C1C[C@@](C(=O)NCC(F)(F)F)(c2ccc([N+](=O)[O-])cc2)[C@@H](c2ccc(CO)cc2)N1CC12CC3CC(CC(C3)C1)C2	-0.191	1.68 (inactive)	0.6	0.0345	0.502	2.17	-0.0251	1.29	0.297	1.13
CCCCC(=O)N(CCN1CCOCC1)[C@@H]1CC(C(=O)NCCO)=C[C@H](Oc2c(I)cc(CO)cc2OC)[C@H]1O	-0.365	-0.18 (inactive)	-0.163	-0.185	-0.142	-0.463	-0.265	0.593	0.459	0.331
CCCCCN1CC=CC23O[C@@H]4/C=C\CCC(C)OC(=O)C4[C@H]2C(=O)N(CCCCCCO)[C@@H]3C1=O (stereo not given in full)	0.548	0.928 (inactive)	-0.311	-0.164	0.781	0.84	1.57	0.623	-0.41	-0.296
CC(=O)NCCCC[C@@H]1NC(=O)[C@H]2C[C@@H](C(=O)NCCCCCNC(=O)CS)[C@@H](c3cccc(OCCO)c3)N2C1=O	0.419	1.98 (inactive)	-0.27	-0.173	0.364	2.34	-0.178	0.742	0.715	0.493
COc1cc(C(O)C2C=CC3C(=O)N(Cc4ccccc4)C(=O)C3N2n2cnnc2)cc(OC)c1OC (stereo not given)	0.578	-0.0603 (inactive)	0.401	0.202	0.686	1.1	1.01	0.462	-0.141	0.458
CC(C)C(=C=CC[C@H](O)c1cccc(OCCO)c1)CCO	0.361	0.372 (inactive)	-0.173	-0.14	0.512	0.397	-0.207	-0.126	-0.298	-0.0543
CC(CO)N1C(=O)[C@@H]2[C@H]3C(=O)OCC=C[C@H]3OC23C=CCN(c2ccc(Cl)cc2)C(=O)[C@@H]13 (stereo not given in full)	-1.68	-0.243 (inactive)	-0.454	-0.161	0.935	-0.224	-0.191	-0.598	-2.12	-2.16

Structure (SMILES)	composite z-score (Albumin (Bos taurus))	composite Z-score [1]	composite z-score [2]	composite z-score [3]	composite z-score [4]	composite z-score [5]	composite z-score [6]	composite z-score (Sam68 (KHDRBS1))	composite z-score [7]	composite z-score [8]
Cc1cccc([C@H]2C[C@H]3C(Br)=C[C@@H]2C(=O)[C@]32CO2)c1	-0.904	0.289 (inactive)	-0.125	-0.16	-0.255	-0.498	-0.552	-0.721	0.563	-0.051
C[C@]1(C(=O)O)c2ccccc2C(=O)N(Cc2ccc(OC(F)(F)F)cc2)[C@H]1c1ccc(CO)cc1	0.12	0.219 (inactive)	-0.104	0.109	0.73	1.61	0.902	-0.0536	-0.758	-0.783
[N-]=[N+]=NCc1ccccc1C[C@@]1(C(=O)N2CCCCC2)N=C(c2ccc(OCCCO)cc2)O[C@@H]1c1ccccc1CN=[N+]=[N-]	0.36	0.569 (inactive)	0.0435	0.0515	0.711	1.81	1.06	1.08	-1.07	1.09
COCCOC(=O)N1C(=O)[C@@]2(c3cc(C#CCCO)ccc31)[C@H](C(N)=O)[C@H]1C(=O)O[C@H](c3ccccc3)[C@H](c3ccccc3)N1[C@@H]2c1ccc(OCCO)cc1	0.489	0.206 (inactive)	0.12	0.0248	0.354	2.21	0.667	1.29	0.618	1.15
COc1ccc(C(O)C2C=CC3C(=O)N(c4ccccc4)C(=O)C3N2Nc2ccccc2F)cc1 (stereo not given)	0.894	0.319 (inactive)	0.154	0.12	0.399	1.69	1.14	1.2	-0.798	0.515
CCCCC(=C=CC[C@H](O)c1ccc(OCCO)cc1)C[C@H](O)COCc1ccccc1	-0.276	0.154 (inactive)	-0.163	-0.164	0.7	1.19	0.271	0.549	-0.371	-0.434
[N-]=[N+]=NCc1ccccc1[C@@H]1OC(c2ccc(OCCCO)cc2)=N[C@]1(Cc1ccccc1)C(=O)NCCN1CCOCC1	0.501	-0.016 (inactive)	0.369	0.128	0.676	1.98	0.994	1.18	0.325	1.12
CN(C)CCCNC(=O)[C@@H]1c2ccccc2C(=O)N(C2CCCCC2)[C@H]1c1ccc(CO)cc1	-0.706	0.245 (inactive)	0.303	-0.0891	0.672	1.38	0.337	1.29	1.06	1.08
COCCCNC(=O)[C@@H]1c2ccccc2C(=O)N(C2Cc3ccccc3C2)[C@H]1c1ccc(CO)cc1	-0.423	0.47 (inactive)	-0.0584	-0.0772	0.724	1.19	0.59	0.749	0.573	0.286
CN1C(=O)C2C=CC(C(O)c3ccc(F)cc3)N(NC(=O)OC(C)(C)C)C2C1=O (stereo not given)	0.854	0.134 (inactive)	0.0155	-0.0317	0.695	2.48	0.215	1.03	-1.3	0.923
C=CCN1C(=O)[C@]2(O[C@H](CCO)[C@@H]([Si](C)(C)c3ccc(OC)cc3)[C@@H]2C)c2cc(N3C(=O)COc4ccccc43)ccc21	0.427	0.0421 (inactive)	0.0039	-0.175	0.418	0.751	0.78	0.804	-0.153	0.919
CCCCCCCCCCC(O)C1C=CC2C(=O)N(C)C(=O)C2N1Nc1cc(OC)c(OC)c(OC)c1 (stereo not given)	0.869	0.776 (inactive)	-0.125	-0.0521	0.0172	1.44	0.148	-0.383	-1.3	0.245
COc1ccc([Si](C)(C)[C@@H]2[C@@H](CC(=O)N3Cc4ccccc4C[C@H]3CO)O[C@]3(C(=O)N(Cc4ccc(N5CCC5=O)cc4)c4ccccc43)[C@H]2C)cc1	0.502	-0.0662 (inactive)	-0.0362	-0.234	0.337	1.14	0.421	1.24	1.19	1.08
CC(C)[Si]1(C(C)C)OCc2cc(-c3ccc(-c4ccc(Cl)c(Cl)c4)o3)nc(CCc3ccccc3)c21	-0.176	0.182 (inactive)	-0.0362	-0.171	0.384	0.587	0.112	-0.0975	0.0164	-0.843
O=C1OCC=C[C@H]2OC34C=CCN(c5ccc6ccccc6c5)C(=O)[C@H]3N(CCCCCO)C(=O)[C@@H]4[C@@H]12 (stereo not given in full)	0.712	-0.834 (inactive)	-0.292	-0.0176	0.309	1.25	-0.148	-0.702	-1.27	-0.388
CCOC(=O)C1=C[C@@H](C(C)(C)C)N(S(=O)(=O)c2ccc(C)cc2)[C@H]1c1ccc(C)cc1	0.804	0.403 (inactive)	0.305	0.0554	0.263	2.49	0.512	1.29	0.205	1.18
